DAX1 inh-1 – DAX1 (NR0B1) inhibitors on StAR promoter, primary screen, cell-based, luminescence, SF-1 (NR5A1), full-length DAX-1; inhibition, % at 6.8 µM; 370,000 compounds, 1.1% hits; HEK293T StAR-luciferase reporter, SF-1/DAX-1 repression relief;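 active = inhibition above the mean over all tested compounds plus 3 SD, cut at about 3.6% in these data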;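 note: 0% = DAX-1 cells with DMSO and 100% = cells lacking DAX-1 with DMSO; higher inhibition means more luminescence from relief of DAX-1 repression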
DAX1 inh-2 – DAX1 (NR0B1) inhibitors, primary screen, cell-based, HEK293, Gal4-DAX1, luciferase luminescence. Nuclear receptor subfamily 0 group B member 1 (Homo sapiens), P51843. HEK293 Gal4-DAX1 luciferase reporter. inhibition, % at 6.75 µM. 340,000 compounds, 0.99% hits. AID 504766, 2011;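 active = inhibition above the mean over all tested compounds plus 3 SD, cut at about 4.2% in these data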;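 note: 0% = DAX1-transfected cells with DMSO and 100% = empty-vector control cells with DMSO; inhibition shows as a rise in luminescence from relieved DAX1 repression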
Target sequence (P51843 207-470 limits assumed): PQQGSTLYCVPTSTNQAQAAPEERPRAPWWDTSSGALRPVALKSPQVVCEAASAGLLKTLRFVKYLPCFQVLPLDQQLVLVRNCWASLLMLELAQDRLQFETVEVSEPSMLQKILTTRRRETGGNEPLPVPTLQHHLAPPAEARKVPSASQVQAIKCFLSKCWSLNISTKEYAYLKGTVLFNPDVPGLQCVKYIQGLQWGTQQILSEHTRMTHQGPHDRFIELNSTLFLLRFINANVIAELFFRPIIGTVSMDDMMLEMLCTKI
hcDAF12 agonist – H. contortus DAF-12 nuclear receptor activators, primary screen, cell-based, luminescence, HEK293, lit1-tk-luc reporter; 370,000 compounds, 1.4% hits; activation, % at 6.8 µM; HEK293 hcDAF-12 lit1-tk-luc reporter; 0% DMSO, 100% Δ7-dafachronic acid;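 active = activation above the mean of all tested compounds plus 3 SD, cut at about 5.5% in these data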;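 note: 100% = response to 3 µM Δ7-dafachronic acid high control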
hgDAF-12 ag – H. glycines DAF-12 receptor agonists, primary screen, cell-based, luminescence, HEK293, GAL4 fusion, UAS-luciferase. AID 687014, 2013. Nuclear hormone receptor DAF-12 (Heterodera glycines), GAL4 fusion. HEK293 GAL4-hgDAF12 UAS-luciferase reporter, agonist luminescence; normalized to butyrate control. activation, % at 6.8 µM. 370,000 compounds, 1.8% hits;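 active = activation above a cutoff set at the mean of all screened compounds plus 3 SD, cut at about 10% in these data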;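 note: 0% = DMSO wells and 100% = sodium butyrate wells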
ssDAF-12 act – S. stercoralis DAF-12 nuclear receptor activators, primary screen, cell-based, luminescence, HEK293, GRIP1 co-expression, lit1-tk-luc; Nuclear hormone receptor DAF-12 (Strongyloides stercoralis); HEK293 ssDAF-12/GRIP1 lit1-tk-luc reporter; % of 3 µM dafachronic acid response; activation, % at 6.8 µM; 370,000 compounds, 1% hits;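 active = activation above the mean over all tested compounds plus 3 SD, cut at about 0.9% in these data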;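 note: 0% = DMSO-only wells and 100% = 3 µM delta7-dafachronic acid wells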
SMARCA2 act – SMARCA2 (BRM) function activators, primary screen, cell-based, luminescence, high throughput. 370,000 compounds, 1% hits. activation, % at 9.1 µM. MG213 cells, MMTV-luciferase reporter, dexamethasone, overnight; in the data active = activation above about 7.8%;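 note: 0% = vehicle wells and 100% = reference activator wells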
* hit, by the source's call. Shown are actives, neighbours in structure and some others; about 4.8% of the full set was active somewhere.

How did COc1ccc(NC(=O)Nc2ccc(F)cc2F)cc1 do in these assays?
DAX1 inh-1: 1; DAX1 inh-2: 3; hcDAF12 agonist: 3; hgDAF-12 ag: 6; ssDAF-12 act: 1.1*; SMARCA2 act: 1

What do the screens show for `CCCCc1c(-c2ccccc2OC)ncn1CCc1cccc(Cl)c1`?
DAX1 inh-1: -1; hcDAF12 agonist: -2; hgDAF-12 ag: 4; ssDAF-12 act: -1; SMARCA2 act: -7

What do the screens show for `O=C1NC(c2ccc(O)cc2)Nc2ccccc21` (centres undefined)?
DAX1 inh-1: 0; DAX1 inh-2: 2; hcDAF12 agonist: 0; hgDAF-12 ag: 3; ssDAF-12 act: -1; SMARCA2 act: 0

Results for COc1cc(F)ccc1-c1cc(C(=O)NCc2cccs2)[nH]n1 ?
DAX1 inh-1: 0; hcDAF12 agonist: -1; hgDAF-12 ag: -2; ssDAF-12 act: -1; SMARCA2 act: -1

How did CC1CN(S(=O)(=O)c2ccc(C(=O)Nc3ccc(S(=O)(=O)Nc4nccs4)cc3)cc2)CC(C)O1 (centres undefined) do in these assays?
DAX1 inh-1: 2; DAX1 inh-2: 3; hcDAF12 agonist: 1; hgDAF-12 ag: -2; ssDAF-12 act: -1; SMARCA2 act: 1

What do the screens show for `Cn1c(N)c(C(=O)COC(=O)c2cc(C3CC3)nc3ccccc23)c(=O)n(C)c1=O`?
DAX1 inh-1: 0; DAX1 inh-2: -1; hcDAF12 agonist: -2; hgDAF-12 ag: 1; ssDAF-12 act: -1; SMARCA2 act: -2

How did Cc1ccc(C(=O)Nc2ncc(Cc3ccc(F)cc3)s2)o1 do in these assays?
DAX1 inh-1: 4.2*; DAX1 inh-2: 2; hcDAF12 agonist: 5; hgDAF-12 ag: 7; ssDAF-12 act: 0; SMARCA2 act: 7.9*

How did COc1ccc(NC(=O)c2ccc(NC(=O)CSc3nccc(=O)[nH]3)cc2)cc1 do in these assays?
DAX1 inh-1: -1; DAX1 inh-2: -1; hcDAF12 agonist: 2; hgDAF-12 ag: 3; ssDAF-12 act: -1; SMARCA2 act: -1

Results for Cc1cccc(NC(=O)CN(C)S(=O)(=O)c2ccc3c(c2)n(C)c(=O)c(=O)n3C)c1C ?
DAX1 inh-1: -1; DAX1 inh-2: 0; hcDAF12 agonist: 6.1*; hgDAF-12 ag: -1; ssDAF-12 act: -1; SMARCA2 act: -2

What do the screens show for `CCOc1ccc(C(C)C)cc1S(=O)(=O)N1CCOCC1`?
DAX1 inh-1: 0; DAX1 inh-2: 3; hcDAF12 agonist: 2; hgDAF-12 ag: -1; ssDAF-12 act: -1; SMARCA2 act: -1

Results for C=CCN1C(=O)c2ccc(C(=O)N3CCN(S(=O)(=O)c4ccc(C(C)C)cc4)CC3)cc2C1=O ?
DAX1 inh-1: 0; DAX1 inh-2: 4.4*; hcDAF12 agonist: -1; hgDAF-12 ag: -1; ssDAF-12 act: 0; SMARCA2 act: -3

Results for CN1CCN(C(=O)CSc2ccc(Cl)cc2)CC1 ?
DAX1 inh-1: 1; DAX1 inh-2: 4.6*; hcDAF12 agonist: 2; hgDAF-12 ag: 9; ssDAF-12 act: -1; SMARCA2 act: -2

What do the screens show for `O=C1N/C(=N/N=C/c2ccco2)SC1Cc1ccccc1` (centres undefined)?
DAX1 inh-1: 0; DAX1 inh-2: 5.9*; hcDAF12 agonist: -1; hgDAF-12 ag: -3; ssDAF-12 act: -1; SMARCA2 act: -1

What do the screens show for `CN(C)/C=N/c1cnc(C(=O)c2ccc(Cl)cc2)n1C`?
DAX1 inh-1: 3; DAX1 inh-2: 3; hcDAF12 agonist: 6.4*; hgDAF-12 ag: 12*; ssDAF-12 act: 0; SMARCA2 act: 1

Assay outcomes: PubChem BioAssay, The Scripps Research Institute Molecular Screening Center
